# Test results: PubChem BioAssay AID449762 (Southern Research Specialized Biocontainment Screening …, 2010)
# Screen size: about 330,000 compounds; about 1,900 (0.58%) were called active. Roughly 4% stayed inconclusive and do not appear here. No stated cut-off is given here; in the data, inconclusive means inhibition above about 70% without an active follow-up result; inactive means below that. Not all results are given here. Measured potencies and affinities stand elsewhere.
# Test: M. tuberculosis growth inhibition, HTS (AID 449762);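 further: bacterial growth assessed after seven days of incubation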
# Details: M. tuberculosis H37Rv growth inhibition, 7H9 media; at 25 µM; hits give high values
row,SMILES,inhibition
1,O=C(NCCN1CCCCC1)c1ccc2c(c1)OCCO2,1.64% (inactive)
2,O=C(O)CCCC(=O)N1CCN(c2nc(-c3ccccc3Cl)c3cc(Br)ccc3n2)CC1,2.83% (inactive)
3,O=C(O)CCC(=O)N1CCN(c2nc(-c3ccccc3Cl)c3cc(Br)ccc3n2)CC1,8.23% (inactive)
4,Cc1ccc(N(C(=O)c2csnn2)C(C(=O)NC2CCCCC2)c2ccccn2)c(C)c1 (stereo unspecified),-6.22% (inactive)
5,COc1cc(CC(=O)O)ccc1OCc1ccccc1,-4.67% (inactive)
6,COc1ccc(N(CC(=O)NC2CCCCC2)C(=O)CNC(=O)c2cccs2)cc1OC,-4.95% (inactive)
7,CCNC(=O)c1ccccc1NC(=O)c1cccc(S(=O)(=O)N2CCOCC2)c1,1.29% (inactive)
8,CC(NC(=O)c1ccccc1Cl)C1CC2CCC1C2 (stereo unspecified),4.24% (inactive)
9,COc1ccc(C(=O)NC(C)C2CC3CCC2C3)c(OC)c1 (stereo unspecified),7.27% (inactive)
10,COc1ccc(C(=O)NC(C)C2CC3CCC2C3)cc1 (stereo unspecified),0.61% (inactive)
11,Cc1ccccc1C(=O)NC(C)C1CC2CCC1C2 (stereo unspecified),4.28% (inactive)
12,Cn1cnnc1SCC(=O)NCCc1ccccc1,0.84% (inactive)
13,COC(=O)CCC(=O)Nc1cccc(Br)c1,-7.91% (inactive)
14,CC(C)(C)NC(=O)CSc1ncnc2c1nnn2Cc1ccccc1Cl,18% (inactive)
15,COCCCN1C(=O)c2ccc(C(=O)N3CCN(c4ccc(OC)cc4)CC3)cc2C1=O,0.38% (inactive)
16,Cc1cc(C)c(-n2nnnc2SCC(=O)c2cc3ccccc3o2)c(C)c1,-0.74% (inactive)
17,COC(=O)CSc1nnc(NC(=O)c2ccc3c(c2)OCO3)s1,56.1% (inactive)
18,CCOC(=O)CNC(=O)CSc1nnc(NC(=O)c2ccc3c(c2)OCO3)s1,-3.99% (inactive)
19,COc1cccc(N2CCN(C(=O)c3cccn4c(=O)c5c(C)c(C)sc5nc34)CC2)c1,-1.68% (inactive)
20,CCOc1ccc(CCNC(=O)COC(=O)c2cc(OC)c(OC)c(OC)c2)cc1OCC,-6.27% (inactive)
21,CCc1nnc(NC(=O)c2csc3c2CCC(C)C3)s1 (stereo unspecified),0.85% (inactive)
22,Cc1nnc(NC(=O)c2csc3c2CCC(C)C3)s1 (stereo unspecified),6.53% (inactive)
23,O=C(C1CCCN1S(=O)(=O)c1ccc(Cl)c(Cl)c1)N1CCOCC1 (stereo unspecified),1.37% (inactive)
24,OCC[C@H]1C[C@@H](O)[C@H](O)[C@]2(OCc3ccccc32)O1,4.05% (inactive)
25,CN(C)CCCNC(=S)N(CCN(C)C)Cc1cc2cc3c(cc2[nH]c1=O)OCCO3,-2.66% (inactive)
26,CCOc1ccccc1N1CCN(CC(=O)Nc2cc(C)on2)CC1,-0.33% (inactive)
